Compounds without any hit were thinned out: in the full panel of roughly 79,000, 15% have a hit. Active and inactive are the calls of the source. Cut-off read from the data, not from the text of the source: active = growth inhibition above about 70%; inactive = the rest.
Assay: NCI Yeast Anticancer Drug Screen. Data for the wt2 strain (AID 169);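 note: 0% = growth of vehicle-treated yeast cultures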
Conditions: S. cerevisiae wt2 strain growth inhibition, active compounds read high
Experimental: Growth inhibition of yeast strains with defined genetic alterations is measured as a screen for potential anti-cancer activity. Selected strains with alterations in DNA damage repair or cell cycle control were exposed to compounds and growth inhibition was measured relative to vehicle treated controls. The strain used in this assay is wt2

Measured: growth inhibition

CCCCCCCCCCCCCCCCCCN(C)C(COC)COP(=O)([O-])OCC[N+](C)(C)C (stereo not given)
active: at 11.0 µM 97% | at 33.0 µM 98% | at 100.0 µM 98%
inactive: at 1.2 µM -41% | at 3.7 µM -55%

CC(=O)N1C=Cc2c(c(C)c3c([nH]c4ccccc43)c2C)C1
inactive: at 1.2 µM 10% | at 3.7 µM 36%
active: at 11.0 µM 81% | at 33.0 µM 90% | at 100.0 µM 92%

O=C(O)c1c2ccc(Cl)cc2nc2[nH]c(=O)[nH]c(=O)c12
inactive: at 1.2 µM -30% | at 3.7 µM -33% | at 11.0 µM -25% | at 33.0 µM -23% | at 100.0 µM 4%

O=C1C(/C=C/c2ccc(Cl)cc2)=NNC2N1N=C1NC(=O)C3(NN12)c1ccccc1-c1ccccc13 (stereo not given)
inactive: at 1.2 µM -2% | at 3.7 µM -2% | at 11.0 µM -2% | at 33.0 µM 1% | at 100.0 µM 4%

CCO/C=C1\SC(=S)N(c2ccc(OCC)cc2)C1=O
inactive: at 1.2 µM -28% | at 3.7 µM -38% | at 11.0 µM -59% | at 33.0 µM -38% | at 100.0 µM 27%

Cc1ccc(C)c(C(=N)c2ccccc2Cc2ccccc2)c1
active: at 11.0 µM 78% | at 33.0 µM 93% | at 100.0 µM 97%
inactive: at 1.2 µM -1% | at 3.7 µM 42%

O=C(C#Cc1ccccc1)Nc1ccccc1
active: at 33.0 µM 90% | at 100.0 µM 99%
inactive: at 1.2 µM -9% | at 3.7 µM -4% | at 11.0 µM 19%

N#CC1OB(O)c2ccccc21 (stereo not given)
inactive: at 1.2 µM 0% | at 3.7 µM 0% | at 11.0 µM -1% | at 33.0 µM -2% | at 100.0 µM -2%
